# From PubChem
# Rows were chosen to be rich in hits. Some 1.2% of all compounds tested hit in one or more screens of this group.
# PKD1 kinase inh = inhibitors of human PKD1 kinase, biochemical, fluorescence polarization; Serine/threonine-protein kinase D1 (Homo sapiens), Q15139; PKD1 kinase fluorescence polarization assay; inhibition, % (concentration not given with the values); 0.056% of 200,000 active; AID 797, 2007; in the data active = inhibition above about 50%
# UBC9 SUMO inh = inhibitors of in vitro SUMOylation cascade, primary screen, biochemical, HTRF, uHTS; inhibition, % at 35 µM; SUMO-conjugating enzyme UBC9 (Homo sapiens), P63279; HTRF SUMOylation assay, SAE1/SAE2 + UBC9; 0.36% of 290,000 active; in the data active = inhibition above about 50%, passing the limit was not always enough
# Furin inhibitor = human furin inhibitors, primary screen, biochemical, fluorescence intensity; 0.061% of 220,000 active; purified furin, fluorogenic substrate cleavage; inhibition, % at 20 µM or 30 µM; AID 463115, 2010; P09958; in the data active = inhibition above about 25%
# p97 ATPase inh = inhibitors of human p97 ATPase, primary screen, biochemical. Transitional endoplasmic reticulum ATPase (Homo sapiens), P55072. recombinant p97 ATPase, Kinase-Glo ATP luminescence, 3 h. inhibition, % at 8 µM. 0.42% of 220,000 active; in the data active = inhibition above about 15%;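 note: 0% = DMSO vehicle and 100% = wells lacking enzyme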
# Target sequence (P55072 whole entry, looked up): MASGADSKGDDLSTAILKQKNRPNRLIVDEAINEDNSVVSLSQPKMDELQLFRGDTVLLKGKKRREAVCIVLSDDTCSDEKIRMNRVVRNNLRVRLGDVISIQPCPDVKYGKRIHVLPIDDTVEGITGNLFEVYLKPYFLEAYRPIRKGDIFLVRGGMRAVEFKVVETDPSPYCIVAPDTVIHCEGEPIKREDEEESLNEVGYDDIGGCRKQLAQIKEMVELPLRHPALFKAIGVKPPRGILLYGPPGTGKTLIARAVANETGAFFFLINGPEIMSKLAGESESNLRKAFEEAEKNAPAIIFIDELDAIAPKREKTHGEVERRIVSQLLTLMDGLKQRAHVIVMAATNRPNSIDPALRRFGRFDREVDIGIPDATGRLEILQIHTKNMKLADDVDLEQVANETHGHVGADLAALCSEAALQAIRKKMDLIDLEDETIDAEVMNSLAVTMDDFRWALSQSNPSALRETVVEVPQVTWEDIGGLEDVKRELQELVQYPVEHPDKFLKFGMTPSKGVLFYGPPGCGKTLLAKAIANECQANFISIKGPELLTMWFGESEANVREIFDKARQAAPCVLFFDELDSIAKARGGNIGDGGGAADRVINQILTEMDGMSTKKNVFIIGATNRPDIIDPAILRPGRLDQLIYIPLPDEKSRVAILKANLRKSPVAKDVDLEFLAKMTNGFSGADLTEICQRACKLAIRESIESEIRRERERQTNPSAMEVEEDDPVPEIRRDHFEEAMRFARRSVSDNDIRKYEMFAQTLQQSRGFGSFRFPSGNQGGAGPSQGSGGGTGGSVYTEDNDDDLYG
# FAS-TE inh = FAS thioesterase domain inhibitors, primary screen, biochemical, fluorescence intensity, uHTS | Fatty acid synthase (Homo sapiens), P49327 | recombinant FAS-TE, OMFH fluorogenic substrate, fluorescence endpoint | inhibition, % at 15 µM | 0.67% of 360,000 active | AID 602261, 2012;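 active = compounds whose normalised, plate-corrected inhibition of enzyme fluorescence in the single-dose primary screen is 50% or more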;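 note: 0% = DMSO with enzyme and 100% = substrate without enzyme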
# Redox H2O2 prof = compounds producing H2O2 with reducing agent – biochemical, NIH compound library profiling, artefact control for MLSCN library redox annotation, primary screen; DTT-dependent redox cycling H2O2, phenol red/HRP absorbance; 100% = 100 µM peroxide control, 0% = buffer; activation, % at 10 µM; 0.03% of 200,000 active;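 active = activation of at least 50% relative to the plate's high and low controls in the primary single-dose screen; inactive = activation below 50%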;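 note: compound incubated with DTT at 0.8 mM final as the reducing agent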
# An asterisk follows results filed as active; x = no result shown.
SMILES,PKD1 kinase inh,UBC9 SUMO inh,Furin inhibitor,p97 ATPase inh,FAS-TE inh,Redox H2O2 prof
COc1ccc(NC(=O)c2ccc(CN(c3cc(Cl)ccc3C)S(=O)(=O)c3ccccc3)cc2)cc1OC,-11,4,-19,4,62*,0
CC(=O)Nc1oc(-c2cccc3ccccc23)nc1C#N,x,x,x,x,-4,x
COc1ccc(-c2cc(C(F)(F)F)n3nc(C(=O)Nc4c(C)n(C)n(-c5ccccc5)c4=O)cc3n2)cc1,-2,20,0,17*,0,7
CN1C[C@@H]2[C@@H]3C(=O)N(Cc4ccccc4)C(=O)[C@@H]3[C@](C)(C1=O)N2C(=O)c1ccc(F)cc1,x,x,x,x,-4,x
CCOc1cccc2cc(-c3nnc(NCc4ccco4)s3)c(=O)oc12,12,61*,-21,5,-9,0
Cc1cc(C(=O)N/N=C/c2cc(Br)ccc2OC(=O)c2ccc(Br)cc2)n[nH]1,-5,67*,-12,0,x,1
COC(=O)[C@@]1(C)[C@H]2C(=O)N(C)C(=O)[C@H]2[C@H]2CN=C(SCc3ccc(C#N)cc3)N21,x,x,x,x,-6,x
COc1cc2c(cc1OC)C(C)=NC1(CCCCC1)C2,x,59*,-137,4,-4,x
CC(C)C[C@@]12C(=O)N(c3cccc(Cl)c3)C(=O)N1[C@H](c1ccc(F)cc1)[C@@H]1C(=O)N(C3CCCCC3)C(=O)[C@@H]12,x,x,x,x,84*,x
CCOC(=O)Cn1c2ccc(OC)cc2c2nc3ccccc3nc21,14,54*,-4,-4,-11,0
CCOc1ccc(NS(=O)(=O)c2ccc(C(=O)N(C)CC(=O)Nc3ccccc3Br)cc2)cc1,x,x,x,x,3,x
O=C(NCCCCc1ccccc1)c1ccccc1,-13,-6,-17,1,-4,0
COc1ccc(NS(=O)(=O)c2ccc3c(c2)[C@H]2C=CC[C@H]2[C@@H](c2ccc(C(=O)O)cc2)N3)cc1,x,54*,x,x,10,x
O=[N+]([O-])c1cc(/C=N\Nc2nccs2)ccc1O,-1,70*,0,8,x,0
Nc1ccc2nc(-c3ccc(-c4nc5ccc(N)cc5[nH]4)cc3)[nH]c2c1,x,62*,x,x,x,x
O=C(Nc1cccc(S(=O)(=O)NCc2ccco2)c1)c1cccc(Cl)c1,x,x,x,x,10,x
O=c1oc(-c2cccs2)nc2sc3c(c12)CCC3,-11,51*,-13,-2,22,-1
Cc1cc(/C=N/NC(=O)CC#N)c(C)n1-c1ccc([N+](=O)[O-])cc1,-6,23,-27,3,-1,-2
Cc1ccc2c(Cl)cc(Cl)c(OCC(=O)Nc3cccc(S(=O)(=O)N(C)C)c3)c2n1,-1,14,-5,1,9,1
CC[C@H](C)[C@H](NC(=O)OCc1ccccc1)C(=O)OCC(=O)N1CCN(c2ccc(OC)cc2)CC1,x,x,x,x,25,x
COc1ccc(NC(=O)Nc2ncn(Cc3cccc(C(F)(F)F)c3)n2)cc1OC,6,-28,29*,2,0,1
CC(C)C[C@@H](CN)NC(=O)c1nc[nH]c1C(=O)N[C@@H](C)C(=O)CNC[C@H](C)NC(=O)c1nc[nH]c1C(=O)N[C@@H](Cc1ccccc1)C(=O)O,x,x,x,x,-8,x
Nc1nnc(CC(=O)N/N=C/c2cc([N+](=O)[O-])cc(Br)c2O)s1,-7,99*,-3,9,24,-2
CC(C)N1CC=C2C(C#N)=C(N)C(C#N)(C#N)[C@H](c3ccoc3)[C@H]2C1,6,56*,-27,4,x,2
COc1ccc(S(=O)(=O)NCCC(=O)NCc2ccc(F)cc2)cc1,-6,-8,29*,-1,-5,0
SMILES,PKD1 kinase inh,UBC9 SUMO inh,Furin inhibitor,p97 ATPase inh,FAS-TE inh,Redox H2O2 prof
CC(C)OC(=O)C(C(=O)C(F)(F)F)c1cc(NS(=O)(=O)c2ccc3ccccc3c2)c2ccccc2c1O (configuration not stated),-9,71*,-17,6,39,0
O=C1NC[C@@H](CCCCN2C[C@H](Cc3ccccc3)N(CCC3CCCCC3)C(=O)C2=O)N(CC2CCCCC2)C1=O,x,x,x,x,19,x
COc1cc(S(=O)(=O)Nc2ncccc2C)c(OC)cc1Cl,-10,-8,28*,3,-5,0
COC(=O)c1c(NC(=O)C2C3CCC(C3)C2C(=O)O)sc2c1CCCCC2 (configuration not stated),79*,8,-18,-3,0,0
CCCCNc1c(CCc2ccccc2)nc2nc(C)cc(C)n12,x,x,x,x,-14,x
CC1CN(c2ccccn2)C(C)CN1C(=S)Nc1ccccc1 (configuration not stated),x,x,x,x,-4,x
Cc1cc(NC(=O)c2ccc(F)c(S(=O)(=O)N3CCCCC3)c2)no1,x,0,x,x,-3,x
CCCCNC(=O)CSc1nc2ccccc2n1S(=O)(=O)c1ccc(Br)cc1,-5,2,-23,-2,0,0
COC(=O)C/C=C/N(Cc1ccccc1OC)S(=O)(=O)CCl,x,x,x,x,-12,x
CCCc1cc(NC(=O)COC(=O)c2nccnc2N)n(-c2ccccc2)n1,x,x,x,x,-15,x
COc1ccc(/C=C2\SC(=O)N(CC(=O)NNC(=O)c3ccccc3O)C2=O)cc1,-5,56*,-10,1,14,-1
Cn1c(=O)n(C)c2cc([N+](=O)[O-])c(N3CCN(S(=O)(=O)c4ccc5ccccc5c4)CC3)cc21,6,-4,-11,7,66*,0
Cc1ccccc1NC(=O)C(C)OC(=O)C1CCCO1 (configuration not stated),x,x,x,x,-7,x
CC(C)C[C@H]1CN([C@@H](Cc2ccccc2)CN2CCC[C@H]2CN2C(=O)C(=O)NC[C@@H]2Cc2ccc(O)cc2)C(=O)C(=O)N1CC1CCCCCC1,x,x,x,x,14,x
CC(C)C[C@@H]1NC(=O)[C@H](Cc2ccc(O)cc2)NC(=O)c2cc([N+](=O)[O-])cc(I)c2NCCC[C@@H](C(N)=O)NC1=O,-6,27,-19,16*,6,0
Clc1cc2c(cc1/C=N/Nc1nc(N3CCOCC3)nc(N3CCOCC3)n1)OCO2,1,15,-17,0,12,-1
COc1ccc(C2(c3ccc(OC)cc3)NC(=O)N(CC(=O)Nc3cc(C)ccc3OC)C2=O)cc1,x,-24,x,x,22,x
COc1ccc(C2Nc3cccc4cccc(c34)N2)cc1Br,x,-1,x,x,20,x
O=c1c(-c2c(O)cc(O)c3c(=O)cc(-c4ccc(O)cc4)oc23)c(-c2ccc(O)cc2)oc2cc(O)cc(O)c12,x,52*,-9,x,12,x
CCOc1ccc(NC(=O)c2ccc(NC(=S)NC3CC3)cc2)cc1,-5,22,-18,1,-4,-2
O=[N+]([O-])c1cc(NCCO)c(N2CCCCCC2)c2nonc12,x,40,x,x,0,x
CCC(CO)[n+]1c(C)cc(/C=C2\Sc3ccccc3N2Cc2ccccc2)cc1C (configuration not stated),1,-1,29*,-4,-23,0
CC(=O)Nc1ccc(S(=O)(=O)NCc2ccc3c(c2)cc(C)n3C)cc1,-3,-3,-28,17*,-2,-1
CN(C(=O)COC(=O)c1ccc([N+](=O)[O-])cc1)c1ccccc1,-8,0,-15,-4,6,-2
